Among the data in PubChem BioAssay (EPA / NIEHS) are outcome and AC50 values, retold here.

Assay [1] addresses human Peroxisome Proliferator-activated Receptor delta (PPARd), PPARD (gene 5467) (UniProt Q03181). Nature of the assay: ATG_PPARd_TRANS: Attagene TRANS-FACTORIAL HepG2 Assay for human Peroxisome Proliferator-activated Receptor delta (PPARd) (AID 2283002). The procedure, abridged:
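Read-out is induced reporter mRNA, quantified by RT-PCR with fluorescent labelling and capillary electrophoresis after 24 h dosing. Cells are HepG2 transiently carrying multiple GAL4-UAS reporter units driven by exogenous NR-GAL4 chimeras; DMSO serves as baseline.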

Read-out in assay [2]: Intercellular Adhesion Molecule 1 (ICAM1), ICAM1 (gene 3383)
Briefly: BSK_3C_ICAM1: BioMAP Diversity Plus: 3C Assay for Intercellular Adhesion Molecule 1 (ICAM1) Biomarker Activity (AID 2283003; active = hit-call score of the fitted dose curve at least 0.9, where 1 is the maximum; inactive = score below 0.9). Particulars: primary human endothelial cells (HUVEC); actives raise or lower the signal. A digest of the protocol:
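Primary human umbilical vein endothelial cells in the BioMAP 3C system were exposed to chemicals for 24 h, then ICAM-1 was quantified by ELISA. Activity was fitted bidirectionally against the DMSO negative control baseline.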

For assay [3], the target named is Retinoic acid receptor alpha (Homo sapiens) (UniProt P10276). Briefly: ATG_RARa_TRANS: Attagene TRANS-FACTORIAL HepG2 Assay for human Retinoic Acid Receptor alpha (RARa) (AID 2283005). A digest of the protocol:
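Reporter transcripts, measured by RT-PCR with fluorescent labeling and capillary electrophoresis after 24 h dosing, reflect activity of an exogenous human RARa–GAL4 fusion in transiently transfected HepG2. Fitted for increase relative to DMSO.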

The nature of assay [4]: BSK_3C_Proliferation: Cell Proliferation Assessment in the BioMAP Diversity Plus: 3C Assay (AID 2283006; active = hit-call score of the fitted dose curve at least 0.9, where 1 is the maximum; inactive = score below 0.9;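 for AC50: potency may reflect either rise or fall in cell number versus DMSO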). To be noted: primary human endothelial cells (HUVEC). The procedure, abridged: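 Human umbilical vein endothelial cells were grown sub-confluent and exposed to chemical for 48 h, then fixed with 10% TCA and stained with 0.1% sulforhodamine B; absorbance at 560 nm gave relative cell number, fitted bidirectionally against DMSO baseline.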

In assay [5] the target is Peroxisome proliferator-activated receptor gamma (Homo sapiens) (UniProt P37231). Nature of the assay: ATG_PPARg_TRANS: Attagene TRANS-FACTORIAL HepG2 Assay for human Peroxisome Proliferator-activated Receptor-gamma (PPARg) (AID 2283007). The procedure, abridged:
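Chimeric NR-Gal4 transactivation is measured in transiently transfected HepG2 cells by reporter mRNA induction at 24 h. Detection uses RT-PCR with fluorescent labelling and capillary electrophoresis; DMSO defines baseline.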

Assay [6] addresses Nuclear receptor subfamily 1 group I member 2 (Homo sapiens) (UniProt O75469). Briefly: ATG_PXR_TRANS: Attagene TRANS-FACTORIAL HepG2 Assay for human Pregnane X Receptor (PXR) (AID 2283008). A digest of the protocol: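 Measures mRNA induction of a GAL4-UAS-driven reporter in human HepG2 cells transiently expressing PXR fused to Gal4, following 24 h treatment. DMSO served as negative control and baseline.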

Assay [7] has as its target human RAR-related Orphan Receptor beta (RORb), RORB (gene 6096) (UniProt Q92753). Nature of the assay: ATG_RORb_TRANS: Attagene TRANS-FACTORIAL HepG2 Assay for human RAR-related Orphan Receptor beta (RORb) (AID 2283010). A digest of the protocol: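 HepG2 cells were transiently transfected with multiplexed GAL4-UAS reporter units expressing chimeric nuclear receptor–GAL4 proteins, then dosed for 24 h. Reporter mRNA was quantified by RT-PCR with fluorescent labelling and capillary electrophoresis; gain of signal was fitted relative to DMSO.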

Assay [8] addresses human Retinoic Acid Receptor beta (RARb), RARB (gene 5915) (UniProt P10826). Nature of the assay: ATG_RARb_TRANS: Attagene TRANS-FACTORIAL HepG2 Assay for human Retinoic Acid Receptor beta (AID 2283004). A digest of the protocol: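 HepG2 cells were transiently transfected with GAL4-UAS reporter units that report activity of exogenous chimeric NR-Gal4 proteins, then exposed to compound for 24 h. Reporter mRNA was quantified by RT-PCR with capillary electrophoresis fluorescence, as gain of signal over DMSO.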

For assay [9], the target named is human RAR-related Orphan Receptor gamma (RORg), RORC (gene 6097) (UniProt P51449). Nature of the assay: ATG_RORg_TRANS: Attagene TRANS-FACTORIAL HepG2 Assay for human RAR-related Orphan Receptor gamma (RORg) (AID 2283011). The procedure, abridged: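 HepG2 cells transiently transfected with GAL4-UAS reporter units and chimeric RORg-Gal4 construct; after 24 h chemical exposure, reporter mRNA measured by RT-PCR with fluorescent capillary electrophoresis, gain of signal fitted against DMSO.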

The term AC50 denotes the concentration at which the activity in the assay is half-maximal.

Inconclusive results are not listed. The source made the active and inactive calls. Rule for the calls, unless noted: active = hit-call score of the fitted dose curve at least 0.9, where 1 is the maximum; inconclusive = response in the unintended direction; inactive = score below 0.9.

Sequence of human Retinoic Acid Receptor beta (RARb), RARB (gene 5915) (P10826 whole entry, looked up, the tested form may be a part): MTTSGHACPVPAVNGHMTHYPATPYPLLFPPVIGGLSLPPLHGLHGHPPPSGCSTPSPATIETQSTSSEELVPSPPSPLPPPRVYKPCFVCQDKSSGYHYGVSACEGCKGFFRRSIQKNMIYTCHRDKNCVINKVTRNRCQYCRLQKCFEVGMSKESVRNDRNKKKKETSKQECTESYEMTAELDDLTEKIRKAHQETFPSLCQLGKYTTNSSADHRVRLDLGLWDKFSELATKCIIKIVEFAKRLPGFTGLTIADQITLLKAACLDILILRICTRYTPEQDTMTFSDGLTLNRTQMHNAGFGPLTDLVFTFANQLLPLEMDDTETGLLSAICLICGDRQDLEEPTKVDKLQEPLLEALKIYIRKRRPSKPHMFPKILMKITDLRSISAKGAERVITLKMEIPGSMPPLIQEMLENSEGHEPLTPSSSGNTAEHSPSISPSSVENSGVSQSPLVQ
Sequence of Peroxisome proliferator-activated receptor gamma (Homo sapiens) (P37231 whole entry, looked up, the tested form may be a part): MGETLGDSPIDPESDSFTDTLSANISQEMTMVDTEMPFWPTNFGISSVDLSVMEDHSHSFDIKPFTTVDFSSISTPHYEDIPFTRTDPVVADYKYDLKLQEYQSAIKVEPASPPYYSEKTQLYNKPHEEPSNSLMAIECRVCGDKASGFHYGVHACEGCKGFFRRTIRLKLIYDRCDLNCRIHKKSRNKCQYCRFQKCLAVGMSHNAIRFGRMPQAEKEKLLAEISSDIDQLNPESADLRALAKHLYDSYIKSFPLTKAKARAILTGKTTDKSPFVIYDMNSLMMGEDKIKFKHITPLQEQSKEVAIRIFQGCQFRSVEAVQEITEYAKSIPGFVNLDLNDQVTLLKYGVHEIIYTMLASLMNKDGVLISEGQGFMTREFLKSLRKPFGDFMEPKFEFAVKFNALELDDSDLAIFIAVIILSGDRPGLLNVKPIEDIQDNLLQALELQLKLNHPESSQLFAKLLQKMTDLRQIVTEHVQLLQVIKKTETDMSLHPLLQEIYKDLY
Sequence of Nuclear receptor subfamily 1 group I member 2 (Homo sapiens) (O75469 whole entry, looked up, the tested form may be a part): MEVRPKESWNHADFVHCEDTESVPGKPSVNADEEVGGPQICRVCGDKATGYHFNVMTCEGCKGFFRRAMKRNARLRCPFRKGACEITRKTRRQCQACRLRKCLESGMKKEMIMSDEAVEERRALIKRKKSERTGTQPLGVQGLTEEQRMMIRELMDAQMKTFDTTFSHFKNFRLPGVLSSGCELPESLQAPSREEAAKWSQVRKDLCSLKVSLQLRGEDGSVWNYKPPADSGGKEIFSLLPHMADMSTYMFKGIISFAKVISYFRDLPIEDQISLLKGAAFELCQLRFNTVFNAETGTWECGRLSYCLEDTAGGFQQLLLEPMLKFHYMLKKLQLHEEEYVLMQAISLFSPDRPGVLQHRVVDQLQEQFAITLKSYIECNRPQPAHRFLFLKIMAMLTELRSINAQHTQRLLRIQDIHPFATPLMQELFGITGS
Sequence of Retinoic acid receptor alpha (Homo sapiens) (P10276 whole entry, looked up, the tested form may be a part): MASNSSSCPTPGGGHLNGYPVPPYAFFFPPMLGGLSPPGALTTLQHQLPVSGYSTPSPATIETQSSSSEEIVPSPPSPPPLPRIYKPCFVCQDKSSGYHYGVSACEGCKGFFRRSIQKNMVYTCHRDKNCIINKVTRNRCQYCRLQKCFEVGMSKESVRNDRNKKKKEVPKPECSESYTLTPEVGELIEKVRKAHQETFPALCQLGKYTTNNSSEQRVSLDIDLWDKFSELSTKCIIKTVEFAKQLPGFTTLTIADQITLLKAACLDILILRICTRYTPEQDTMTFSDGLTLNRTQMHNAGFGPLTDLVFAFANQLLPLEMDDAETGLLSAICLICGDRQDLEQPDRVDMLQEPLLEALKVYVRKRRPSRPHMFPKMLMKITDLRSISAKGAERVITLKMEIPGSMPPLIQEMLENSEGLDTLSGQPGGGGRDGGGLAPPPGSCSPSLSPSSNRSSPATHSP
Sequence of human Peroxisome Proliferator-activated Receptor delta (PPARd), PPARD (gene 5467) (Q03181 whole entry, looked up, the tested form may be a part): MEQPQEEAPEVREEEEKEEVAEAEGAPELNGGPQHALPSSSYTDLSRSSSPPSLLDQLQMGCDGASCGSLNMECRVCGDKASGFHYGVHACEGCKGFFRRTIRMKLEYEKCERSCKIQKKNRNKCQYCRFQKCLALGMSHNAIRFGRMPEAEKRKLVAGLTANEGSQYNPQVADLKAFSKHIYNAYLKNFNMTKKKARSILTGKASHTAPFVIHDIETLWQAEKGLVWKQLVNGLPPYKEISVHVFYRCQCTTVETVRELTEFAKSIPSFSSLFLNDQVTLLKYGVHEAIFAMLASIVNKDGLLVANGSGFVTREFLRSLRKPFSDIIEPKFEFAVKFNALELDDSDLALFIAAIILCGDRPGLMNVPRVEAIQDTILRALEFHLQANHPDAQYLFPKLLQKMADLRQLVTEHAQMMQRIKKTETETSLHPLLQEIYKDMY
Sequence of human RAR-related Orphan Receptor beta (RORb), RORB (gene 6096) (Q92753 whole entry, looked up, the tested form may be a part): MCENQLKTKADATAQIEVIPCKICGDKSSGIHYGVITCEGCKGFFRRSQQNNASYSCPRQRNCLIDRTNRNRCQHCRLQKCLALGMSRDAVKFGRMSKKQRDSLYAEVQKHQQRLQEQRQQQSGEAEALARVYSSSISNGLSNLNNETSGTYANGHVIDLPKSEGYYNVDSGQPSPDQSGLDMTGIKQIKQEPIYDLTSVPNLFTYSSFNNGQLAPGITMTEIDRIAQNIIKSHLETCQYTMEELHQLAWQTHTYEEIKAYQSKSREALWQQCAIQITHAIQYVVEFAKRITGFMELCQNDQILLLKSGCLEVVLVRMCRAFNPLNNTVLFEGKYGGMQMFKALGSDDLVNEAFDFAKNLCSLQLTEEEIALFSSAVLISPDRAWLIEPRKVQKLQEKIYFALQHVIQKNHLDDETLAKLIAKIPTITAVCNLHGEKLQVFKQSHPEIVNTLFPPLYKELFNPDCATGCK
Sequence of human RAR-related Orphan Receptor gamma (RORg), RORC (gene 6097) (P51449 whole entry, looked up, the tested form may be a part): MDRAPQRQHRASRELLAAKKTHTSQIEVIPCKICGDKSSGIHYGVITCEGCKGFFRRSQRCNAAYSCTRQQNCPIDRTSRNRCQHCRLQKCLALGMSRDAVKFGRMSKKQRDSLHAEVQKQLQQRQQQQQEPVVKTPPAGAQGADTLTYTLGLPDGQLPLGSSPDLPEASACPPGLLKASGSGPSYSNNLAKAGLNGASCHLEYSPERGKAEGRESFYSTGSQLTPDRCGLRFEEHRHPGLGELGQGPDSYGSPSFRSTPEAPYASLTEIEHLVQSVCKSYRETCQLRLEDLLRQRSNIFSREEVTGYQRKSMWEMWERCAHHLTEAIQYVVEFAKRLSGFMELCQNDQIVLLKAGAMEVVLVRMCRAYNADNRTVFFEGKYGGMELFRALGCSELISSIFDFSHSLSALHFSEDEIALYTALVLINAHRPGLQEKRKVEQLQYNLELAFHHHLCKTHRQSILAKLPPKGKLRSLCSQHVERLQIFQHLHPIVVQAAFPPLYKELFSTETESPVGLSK

Regarding `CCNc1cccc(C)c1`, the molecule was classed as inactive in assay [1], in [2], in [3], in assay [4], in [5] and in assay [6]. In addition, the molecule was classed as inactive in assay [7].
Regarding `Cc1ccc(C)c(O)c1C`, the molecule was classed as inactive in assay [1], in assay [2], in [8], in assay [4], in [5] and in assay [6]. In assay [7], the call was inactive.
Take `C[Si]1(C)O[Si](C)(C)O[Si](C)(C)O[Si](C)(C)O1`: the molecule was classed as inactive in assay [1], in [2], in assay [4], in assay [5], in [6] and in assay [7]. In [9], the outcome was inactive.
As to `NC(=O)Cn1c(=O)cc(CCN2CCN(c3nccc4sccc34)CC2)c2ccc(F)cc21`, the result in assay [1], in assay [2], in assay [5] and in assay [6] was inactive. Also, the AC50 in [4] is 0.148 µM (active).
As for `CCCCCCC(=O)OCC`, the result in assay [1], in assay [2], in assay [8], in assay [3], in assay [4] and in assay [7] was inactive. Also, in assay [6], the AC50 was 57.3 µM (active).
For the molecule `COCCOC[C@H](CC1(C(=O)NC2CCC(C(=O)O)CC2)CCCC1)C(=O)Oc1ccc2c(c1)CCC2` (stereo partly drawn), the outcome in assay [1], in [2], in [8], in assay [4] and in assay [5] was inactive. Further, the concentration at half-maximal activity (AC50) in assay [6] is 20.6 µM (active).
Turning to `CCCCCC(=O)O`, the outcome in assay [1], in [2] and in assay [4] was inactive.
As for `FC(F)(F)C(F)(F)C(F)(F)C(F)(F)C(F)(F)C(F)(F)CCI`, the molecule was called inactive in assay [1], in assay [2], in [3], in assay [4], in assay [6] and in assay [7]. Besides, in assay [9], the result was inactive.
Take `COc1ccc(C)cc1N`: the molecule was called inactive in assay [1], in [2], in assay [8], in assay [4], in assay [5] and in [9].
With `Cc1oc(-c2ccccc2)nc1CCOc1cccc2c1ccn2CCC(=O)O`, the AC50 is 4.28 µM (active) in assay [1], 0.0142 µM (active) in [5] and 10.9 µM (active) in assay [6]. Further, the outcome in assay [2], in [8], in [3], in [4] and in [9] was inactive.
For the molecule `Cc1ccc(C)c(C)c1`, the call in [1], in assay [2], in assay [8], in [4] and in assay [6] was inactive.
For `CCCCCCCCCCCC(=O)OC`, the call in assay [1], in assay [2], in assay [5] and in [6] was inactive. Moreover, in assay [4], the AC50 is 20 µM (active).
`CCCCC(CC)COC(=O)CC(C(=O)OCC(CC)CCCC)S(=O)(=O)O` (stereo not drawn): the result in assay [1], in assay [8], in [3], in assay [7] and in [9] was inactive. The AC50 in [2] is 31.5 µM (active); in [4] it was 30.6 µM (active); in assay [5] it was 7.56 µM (active); in assay [6] it was 0.678 µM (active).
Regarding `Nc1nc(N)c2nc(CNc3ccc(C(=O)N[C@@H](CCC(=O)O)C(=O)O)cc3)cnc2n1`, the molecule was classed as inactive in assay [1], in assay [2], in [8], in assay [3], in [4] and in assay [7]. Besides, in assay [9], the result was inactive.
As for `CCCCCCCC=O`, the call in [1], in assay [2], in [4], in assay [6] and in assay [7] was inactive. The AC50 in assay [5] is 100 µM (active).
On to `COc1ccc(S(=O)(=O)N2C(=O)[C@@](c3ccccc3OC)(N3C[C@H](O)C[C@H]3C(=O)N(C)C)c3cc(Cl)ccc32)c(OC)c1`, for which the molecule was classed as inactive in [1], in [2] and in [5]. For the same molecule, the half-maximal activity concentration (AC50) was 28.7 µM (active) in [4] and 0.038 µM (active) in [6].
As to `CC(=O)C(C)=CC1C(C)=CCCC1(C)C` (stereo not drawn), the molecule was called inactive in assay [1], in assay [2] and in assay [4].
For `Nc1ccccc1N`, the molecule was classed as inactive in [1], in assay [2], in [8], in [3], in assay [5] and in [6]. Besides, the result in assay [7] was inactive. Moreover, in assay [4], the AC50 is 9.14 µM (active).
In the case of `Oc1ccc2c(c1)OC[C@@H](N1CCC(O)(c3ccc(F)cc3)CC1)[C@H]2O`, the molecule was classed as inactive in assay [1], in assay [2], in [3] and in [4]. In addition, the AC50 was 16.5 µM (active) in [5] and 13.6 µM (active) in [6].
For `CN[C@H]1CC[C@@H](c2ccc(Cl)c(Cl)c2)c2ccc(S(N)(=O)=O)cc21`, the result in assay [1], in [5] and in [6] was inactive. Further, the AC50 is 30.9 µM (active) in [2] and 6.14 µM (active) in [4].
Regarding `CN1CCN(Cc2cc(-c3ccc4[nH]c(=O)oc4c3)co2)[C@@H](c2ccc(F)cc2)C1`, the result in [1], in assay [2] and in assay [6] was inactive. The AC50 in [4] was 23.4 µM (active); in assay [5], 42.4 µM (active).
For the molecule `C1CCC(SSC2CCCCC2)CC1`, the call in assay [1], in assay [2], in assay [5] and in assay [6] was inactive. Besides, in assay [4], the AC50 was 28.5 µM (active).
In the case of `CC(C)(C)c1cc(O)c(C(C)(C)C)cc1O`, the molecule was called inactive in assay [1], in assay [2], in assay [8] and in assay [3]. Further, the AC50 is 8.74 µM (active) in assay [4], 38.7 µM (active) in assay [5] and 2.99 µM (active) in assay [6].
For the molecule `O=C(OCCCCCOC(=O)c1ccccc1)c1ccccc1`, the result in assay [1], in [2], in assay [3], in assay [5] and in [6] was inactive. In assay [4], the AC50 is 29.7 µM (active).
As for `Cc1ccc(Cl)cc1`, the molecule was called inactive in [1], in assay [2], in assay [4], in [5] and in [6].
Consider `CC(C)c1ccc(C(=O)N=C(N)N)cc1S(C)(=O)=O`, for which the molecule was called inactive in assay [1], in assay [2], in assay [8], in assay [4], in assay [5] and in assay [6]. The call in assay [9] was inactive.
As for `CC1(C)NC(=O)NC1=O`, the outcome in assay [1], in assay [2], in assay [3], in assay [4], in assay [6] and in assay [7] was inactive.
For `CCCCCCOCCO`, the result in assay [1], in [2], in assay [4], in [5] and in [6] was inactive.
